The values that follow come from the supplement of paper PMC10849652.

About 8,800 targets were measured; listed, in parts, are those with a hit and a random draw of the rest. About 0.5% of all pairs of compound and target were hits. Values without a mark were called inactive.

Sequence of UniProt O00522 (O00522 whole entry, looked up): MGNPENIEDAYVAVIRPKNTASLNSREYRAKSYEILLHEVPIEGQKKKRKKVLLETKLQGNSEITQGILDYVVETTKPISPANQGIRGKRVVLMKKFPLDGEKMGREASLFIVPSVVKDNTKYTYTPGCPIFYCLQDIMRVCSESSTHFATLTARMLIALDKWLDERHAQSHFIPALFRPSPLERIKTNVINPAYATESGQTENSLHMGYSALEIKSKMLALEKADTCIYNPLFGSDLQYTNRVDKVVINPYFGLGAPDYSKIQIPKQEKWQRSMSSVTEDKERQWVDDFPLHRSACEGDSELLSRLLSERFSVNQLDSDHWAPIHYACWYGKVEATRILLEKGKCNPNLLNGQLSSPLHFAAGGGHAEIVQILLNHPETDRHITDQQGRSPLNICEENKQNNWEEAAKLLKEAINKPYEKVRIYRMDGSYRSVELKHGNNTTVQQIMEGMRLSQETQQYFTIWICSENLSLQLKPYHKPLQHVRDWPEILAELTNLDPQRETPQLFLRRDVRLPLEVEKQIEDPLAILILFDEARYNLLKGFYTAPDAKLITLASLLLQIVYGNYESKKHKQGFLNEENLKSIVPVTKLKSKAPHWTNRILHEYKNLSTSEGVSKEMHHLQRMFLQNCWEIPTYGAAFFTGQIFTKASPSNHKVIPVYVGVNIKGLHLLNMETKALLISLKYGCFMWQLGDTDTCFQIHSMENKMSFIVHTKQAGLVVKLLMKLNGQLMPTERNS
Sequence of UniProt Q16553 (Q16553 whole entry, looked up): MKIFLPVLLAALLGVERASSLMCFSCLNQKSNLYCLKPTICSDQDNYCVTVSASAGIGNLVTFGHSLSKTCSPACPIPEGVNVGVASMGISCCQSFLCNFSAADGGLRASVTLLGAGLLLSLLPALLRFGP
Sequence of UniProt Q9UMN6 (Q9UMN6 whole entry, looked up): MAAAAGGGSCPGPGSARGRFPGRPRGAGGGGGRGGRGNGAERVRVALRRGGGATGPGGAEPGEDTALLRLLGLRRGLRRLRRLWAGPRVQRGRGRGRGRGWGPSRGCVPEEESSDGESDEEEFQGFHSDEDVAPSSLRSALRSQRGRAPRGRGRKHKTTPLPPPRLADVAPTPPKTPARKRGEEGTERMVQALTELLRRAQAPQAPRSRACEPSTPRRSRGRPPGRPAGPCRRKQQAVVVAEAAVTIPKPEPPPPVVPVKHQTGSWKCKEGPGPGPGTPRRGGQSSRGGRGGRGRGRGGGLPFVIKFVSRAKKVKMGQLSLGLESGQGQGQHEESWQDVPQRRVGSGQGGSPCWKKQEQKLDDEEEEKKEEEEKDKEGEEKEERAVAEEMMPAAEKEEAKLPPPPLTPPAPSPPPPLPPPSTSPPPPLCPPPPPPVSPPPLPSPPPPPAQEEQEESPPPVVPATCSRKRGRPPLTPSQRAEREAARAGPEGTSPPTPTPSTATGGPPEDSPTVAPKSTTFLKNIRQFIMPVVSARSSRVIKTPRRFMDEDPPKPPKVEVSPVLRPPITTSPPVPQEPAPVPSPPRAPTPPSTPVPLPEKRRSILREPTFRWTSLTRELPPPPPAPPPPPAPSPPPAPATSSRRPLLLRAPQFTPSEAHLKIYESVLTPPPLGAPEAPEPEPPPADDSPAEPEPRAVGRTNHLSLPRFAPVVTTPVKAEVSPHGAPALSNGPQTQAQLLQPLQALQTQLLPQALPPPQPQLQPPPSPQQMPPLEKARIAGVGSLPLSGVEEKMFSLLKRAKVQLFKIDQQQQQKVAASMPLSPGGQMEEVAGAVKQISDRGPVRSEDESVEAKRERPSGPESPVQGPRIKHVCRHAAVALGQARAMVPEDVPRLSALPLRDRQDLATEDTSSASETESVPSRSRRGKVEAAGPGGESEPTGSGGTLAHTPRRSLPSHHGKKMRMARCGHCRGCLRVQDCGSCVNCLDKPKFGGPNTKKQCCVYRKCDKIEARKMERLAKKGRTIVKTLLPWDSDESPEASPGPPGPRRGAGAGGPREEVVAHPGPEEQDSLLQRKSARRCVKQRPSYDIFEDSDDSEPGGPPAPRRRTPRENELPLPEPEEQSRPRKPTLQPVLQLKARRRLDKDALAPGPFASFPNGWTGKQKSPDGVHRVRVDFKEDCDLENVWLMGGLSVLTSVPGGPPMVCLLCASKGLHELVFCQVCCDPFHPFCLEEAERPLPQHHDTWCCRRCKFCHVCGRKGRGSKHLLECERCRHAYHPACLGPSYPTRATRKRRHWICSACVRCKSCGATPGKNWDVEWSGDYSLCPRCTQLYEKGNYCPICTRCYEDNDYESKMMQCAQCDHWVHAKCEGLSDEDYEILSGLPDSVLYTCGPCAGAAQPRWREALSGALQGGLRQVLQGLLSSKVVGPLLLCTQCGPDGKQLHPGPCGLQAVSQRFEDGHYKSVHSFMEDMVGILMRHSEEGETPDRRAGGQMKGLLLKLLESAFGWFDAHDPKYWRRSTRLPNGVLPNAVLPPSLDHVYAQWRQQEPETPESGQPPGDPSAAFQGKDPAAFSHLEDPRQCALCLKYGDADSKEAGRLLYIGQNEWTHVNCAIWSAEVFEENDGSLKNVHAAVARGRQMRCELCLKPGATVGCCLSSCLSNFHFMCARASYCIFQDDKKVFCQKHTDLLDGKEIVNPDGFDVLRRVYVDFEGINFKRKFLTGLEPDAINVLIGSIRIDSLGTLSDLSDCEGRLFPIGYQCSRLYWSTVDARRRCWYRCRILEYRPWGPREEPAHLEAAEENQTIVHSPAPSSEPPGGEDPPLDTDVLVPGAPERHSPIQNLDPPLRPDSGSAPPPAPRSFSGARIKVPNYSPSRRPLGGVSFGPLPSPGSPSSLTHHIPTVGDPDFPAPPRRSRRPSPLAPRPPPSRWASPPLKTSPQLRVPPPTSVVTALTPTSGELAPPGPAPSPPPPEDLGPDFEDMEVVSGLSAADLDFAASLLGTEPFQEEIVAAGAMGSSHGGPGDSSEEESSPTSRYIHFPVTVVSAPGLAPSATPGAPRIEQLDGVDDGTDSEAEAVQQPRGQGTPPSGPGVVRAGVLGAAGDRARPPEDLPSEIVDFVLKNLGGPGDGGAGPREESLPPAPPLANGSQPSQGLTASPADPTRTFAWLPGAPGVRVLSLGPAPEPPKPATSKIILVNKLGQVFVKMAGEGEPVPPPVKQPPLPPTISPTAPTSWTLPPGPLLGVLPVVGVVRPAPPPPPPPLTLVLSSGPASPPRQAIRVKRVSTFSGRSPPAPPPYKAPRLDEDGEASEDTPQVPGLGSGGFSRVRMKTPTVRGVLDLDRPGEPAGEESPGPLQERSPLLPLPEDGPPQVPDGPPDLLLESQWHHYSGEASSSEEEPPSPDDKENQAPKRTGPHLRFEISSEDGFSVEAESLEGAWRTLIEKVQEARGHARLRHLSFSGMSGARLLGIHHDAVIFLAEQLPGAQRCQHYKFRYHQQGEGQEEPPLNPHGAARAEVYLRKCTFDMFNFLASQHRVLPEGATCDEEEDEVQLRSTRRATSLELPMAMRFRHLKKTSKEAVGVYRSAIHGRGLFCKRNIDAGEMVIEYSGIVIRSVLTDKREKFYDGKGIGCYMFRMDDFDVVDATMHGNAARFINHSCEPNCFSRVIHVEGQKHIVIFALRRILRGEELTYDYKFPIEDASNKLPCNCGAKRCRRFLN
Sequence of UniProt P27816 (P27816 whole entry, looked up): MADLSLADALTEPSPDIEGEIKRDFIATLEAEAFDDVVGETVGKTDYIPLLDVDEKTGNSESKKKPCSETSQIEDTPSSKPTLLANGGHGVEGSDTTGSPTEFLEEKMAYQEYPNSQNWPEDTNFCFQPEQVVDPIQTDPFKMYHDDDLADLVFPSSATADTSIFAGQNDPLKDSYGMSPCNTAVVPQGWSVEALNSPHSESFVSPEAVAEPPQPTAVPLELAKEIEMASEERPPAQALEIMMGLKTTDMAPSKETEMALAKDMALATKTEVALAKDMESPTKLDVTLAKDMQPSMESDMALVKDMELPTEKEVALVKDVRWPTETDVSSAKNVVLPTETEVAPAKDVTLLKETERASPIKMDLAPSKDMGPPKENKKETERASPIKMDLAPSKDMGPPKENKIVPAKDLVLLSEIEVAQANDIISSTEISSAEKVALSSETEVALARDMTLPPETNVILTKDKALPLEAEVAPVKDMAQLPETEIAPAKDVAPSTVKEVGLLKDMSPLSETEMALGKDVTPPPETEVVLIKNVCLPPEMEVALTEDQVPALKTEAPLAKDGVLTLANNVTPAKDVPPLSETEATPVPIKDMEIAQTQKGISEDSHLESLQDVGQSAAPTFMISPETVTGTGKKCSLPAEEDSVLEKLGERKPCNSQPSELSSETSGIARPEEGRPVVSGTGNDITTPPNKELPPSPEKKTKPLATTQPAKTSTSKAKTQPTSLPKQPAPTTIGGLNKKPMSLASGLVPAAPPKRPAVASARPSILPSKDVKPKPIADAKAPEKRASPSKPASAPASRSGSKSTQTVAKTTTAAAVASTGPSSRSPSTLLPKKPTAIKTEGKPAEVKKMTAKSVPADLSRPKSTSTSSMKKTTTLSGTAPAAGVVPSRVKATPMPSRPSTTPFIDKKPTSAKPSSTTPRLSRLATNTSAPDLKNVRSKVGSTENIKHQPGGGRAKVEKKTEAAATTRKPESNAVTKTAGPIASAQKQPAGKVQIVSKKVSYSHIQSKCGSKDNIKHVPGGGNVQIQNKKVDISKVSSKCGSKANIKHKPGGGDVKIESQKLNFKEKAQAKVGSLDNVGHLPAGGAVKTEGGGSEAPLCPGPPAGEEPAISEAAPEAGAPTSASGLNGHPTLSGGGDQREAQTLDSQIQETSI
Sequence of UniProt O15243 (O15243 whole entry, looked up): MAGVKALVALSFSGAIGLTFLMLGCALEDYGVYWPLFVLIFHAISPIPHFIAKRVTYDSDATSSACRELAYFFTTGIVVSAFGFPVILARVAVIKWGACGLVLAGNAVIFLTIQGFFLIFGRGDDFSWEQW
Sequence of UniProt P01116 (P01116 whole entry, looked up): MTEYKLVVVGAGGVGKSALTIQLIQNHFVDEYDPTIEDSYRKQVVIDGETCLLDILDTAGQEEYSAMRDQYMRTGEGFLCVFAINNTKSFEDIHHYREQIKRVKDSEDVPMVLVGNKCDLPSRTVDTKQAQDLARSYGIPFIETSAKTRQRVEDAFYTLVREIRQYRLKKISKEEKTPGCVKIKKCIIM

Compound in the experiment: COC(=O)[C@H](CCSC)NC(=O)C1=C(C=C(C=C1)NC[C@H](CS)N)C2=CC=CC=C2
The experiment can be described thus: log2 fold change, soluble protein after heating vs DMSO (PISA); higher = thermal stabilisation; K562 lysate, 10 uM; active = over 0.2 and 3.5 SD of the protein, either way, in both replicates (recomputed). A digest of the protocol: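 A 30 min treatment with 10 μM compound was applied to crude K562 extract at 1 mg/mL protein in PBS pH 7.4 with 1 mM MgCl2. Heating for 3 min spanned 48°C-58°C, after which aliquots were pooled, adjusted to 0.5% NP-40 at 4°C and spun at 21,000xg for 90 min. TMTpro 16plex LC-MS/MS of the supernatant, with channel sums equalised, gave values recorded as log-two fold change in thermal stability against solvent controls, from duplicates.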
For LGALS3BP (UniProt Q08380), the log2 fold change was 0.082.

Consider MAPKAP1 (UniProt Q9BPZ7), for which the log2 fold change is 0.036.

On to LEPROT (UniProt O15243), for which the log2 fold change is 0.01.

With KRIT1 (UniProt O00522), the log2 fold change is 0.123.

Turning to KLC1 isoform 10 (UniProt Q07866), the log2 fold change was -0.109.

Regarding LRP1 (UniProt Q07954), the log2 fold change was 0.043.

In the case of KMT2B (UniProt Q9UMN6), the log2 fold change was -0.008.

Consider KIFC3 isoform 6 (UniProt Q9BVG8), for which the log2 fold change is 0.04.

Regarding MAPK12 (UniProt P53778), the log2 fold change is 0.035.

For the target LSM11 (UniProt P83369), the log2 fold change is 0.041.

On to MRC2 (UniProt Q9UBG0), for which the log2 fold change is -0.301.

For MARCHF6 (UniProt O60337), the log2 fold change was -0.05.

For KIF18B (UniProt Q86Y91), the log2 fold change was -0.04.

As to LRRC9 (UniProt Q6ZRR7), the log2 fold change was 0.003.

On to MMS22L (UniProt Q6ZRQ5), for which the log2 fold change was 0.017.

Turning to LIMK1 (UniProt P53667), the log2 fold change was -0.086.

For the target MCMBP isoform 2 (UniProt Q9BTE3), the log2 fold change was 0.124.

Take MAP4K4 isoform 6 (UniProt O95819): the log2 fold change is -0.034.

In the case of KRAS isoform 2 (UniProt P01116), the log2 fold change is -0.062.

On to MEGF8 (UniProt Q7Z7M0), for which the log2 fold change was 0.131.

Regarding LY6E (UniProt Q16553), the log2 fold change is -0.005.

MAP4 isoform 5 (UniProt P27816): the log2 fold change was -0.025.
